Screening data: PubChem, National Center for Advancing Translational Sciences (NCATS)
Compounds with a hit are over-represented: about 12% of the library has one in this group of screens.
Marburg entry inh = qHTS for inhibitors of binding or entry into cells for Marburg Virus; hit rate 1.8% among 300,000; Marburg virus pseudotyped entry inhibition, cell reporter; Potency, µM (series often up to 37.8 µM), without a hit: at the highest dose activity change, negative = inhibition, actives largely listed as inhibitors; calls by dose curve; tested in HEK293 cells; further: potency means the concentration at half of the fitted maximal effect; on the % scale 0 is the no-effect control and ±100 the full control effect
Shiga toxin inh = A qHTS for Small Molecule Inhibitors of Shiga Toxin; Vero cells, Shiga toxin protein synthesis inhibition reporter; inhibition, % at 38.7 µM; hit rate 9.2% among 290,000; AID 2315, 2010; in the data active means inhibition mostly above about 28%, no sharp cut-off; inactive means mostly below about 43%; further: 0% is about no effect
LASV entry inh = qHTS for Inhibitors of binding or entry into cells for Lassa Virus | Lassa virus pseudotype entry inhibition, cell reporter | Potency, µM (series often up to 37.9 µM), for the others: at the top dose activity change, negative = inhibition, actives largely listed as inhibitors | hit rate 1.2% among 300,000 | AID 540256, 2011; calls by dose curve; tested in HEK293 cells; further: potency means the concentration at half of the fitted maximal effect; on the % scale 0 is the no-effect control and ±100 the full control effect; nearly all actives have a fitted effect of over 50% in size
CHX counter = Cycloheximide Counterscreen for Small Molecule Inhibitors of Shiga Toxin | cell reporter, cycloheximide protein synthesis inhibition counterscreen | max response, % | hit rate 12% among 300,000 | AID 2314, 2010; in the data active means max response mostly above about 13%, no sharp cut-off; inactive means mostly below about 14%; further: read at 38.3 µM for the half of the compounds with a filed dose; 0% is about no effect
An asterisk follows results filed as active; ? = inconclusive; nt = no result given; + = active, no number; [ ] = another dose, or the depositor's remark.

SMILES | Marburg entry inh | Shiga toxin inh | LASV entry inh | CHX counter
CCCNC(=O)c1cc(-c2ccc(Br)cc2)on1 | ? | 66* | ? | 34*
Cc1ccccc1C(=O)O/N=C(\N)c1ccncc1 | ? | 53* | ? | 61*
CCc1ccc(NC(=O)Cn2c(=O)n(-c3ccc(OC)cc3)c(=O)c3ccc(C(=O)NCc4ccc(C)cc4)cc32)cc1 | 16%[46.1 µM] | nt | 5%[46.1 µM] | nt
COC(=O)c1ccc(OCc2cc(=O)n3ccsc3n2)cc1 | 21% | 142* | ? | 49*
Cc1ccccc1OCc1n(CC(=O)OC2CC(C)CCC2C(C)C)c2ccccc2[n+]1C (stereo unspecified) | 3.5µM* | -4 | ? | -1
Cc1ccsc1/C=N/NC(=O)c1nnn(-c2nonc2N)c1C | 2%[46.1 µM] | 20 | 17% | 12*
CN(c1ccc(C(=O)NCCSCc2ccco2)cc1)S(C)(=O)=O | 3% | 41* | -4% | 30*
COc1cc(OC)cc(C(=O)NC(=S)NCc2ccco2)c1 | 17% | -14 | ? | -2
COCCOc1ccc(C(F)(F)F)cc1NC(=O)COC(=O)c1cc([N+](=O)[O-])ccc1N1CCOCC1 | 13µM* | -12 | ? | 2
Nc1nc(Nc2ccccc2)nc(N2CCCC2)c1[N+](=O)[O-] | nt | 58* | nt | 39*
CC(NC(=O)C1CCCN1S(=O)(=O)c1ccccc1)c1ccccc1 (stereo unspecified) | -3% | -5 | -14% | 3
Cc1ccc(C(=O)N2CCN(c3cccc(Cl)c3)CC2)cc1-n1c(C)nc2cccnc21 | nt | nt | -19%[46.1 µM] | nt
c1ccc(CSCc2cn3ccccc3n2)cc1 | ? | 112* | ? | 47*
Nc1cccc2[nH]c(=O)c3ccccc3c12 | 2% | nt | 4% | nt
Cc1[nH]n(-c2cccc(Cl)c2)c(=O)c1C=NCc1ccco1 | ? | 107* | ? | 43*
Cc1ccc(-c2c(C(=O)N/N=C/c3c[nH]c4ccccc34)nnn2-c2nonc2N)cc1 | nt | 4 | nt | 22*
CN(CCOc1ccc(-c2ccn(S(=O)(=O)c3ccc(Cl)cc3)n2)cc1)c1ccccn1 | -25% | 11 | ? | 7
CCc1ccc2[nH]c(=O)c(CN(Cc3ccc4c(c3)OCO4)Cc3nnnn3C3CCCC3)cc2c1 | ? | -12 | 8.2µM* | 1
CCOc1ccc2oc(C(=O)N3CCN(Cc4ccccc4)CC3)c(C)c2c1 | ? | -9 | -23%[46.1 µM] | 0
Cc1cc(C)cc(-n2ccnc2SCC(=O)Nc2ccc(C)c(Cl)c2)c1 | nt | nt | 16%[46.1 µM] | nt
CCCNC(=O)COC(=O)c1ccccc1C(=O)c1ccc(Cl)c([N+](=O)[O-])c1 | 3.2µM* | 41 | ? | 60*
Oc1ccc(-c2cnc3ccccc3n2)cc1 | -24% | nt | ? | nt
c1nc2nc3c(c(N4CCOCC4)n2n1)CCCC3 | -2%[46.1 µM] | 13 | -13% | 1
CCOC(=O)C1CCCN(C(=O)c2ccc3nc(-c4ccc(OC)c(OC)c4)c(-c4ccc(OC)c(OC)c4)nc3c2)C1 (stereo unspecified) | nt | -2 | nt | -3
COc1ccc([N+](=O)[O-])cc1N(CC(O)CN(CC(C)C)CC(C)C)S(=O)(=O)c1ccccc1 (stereo unspecified) | 12µM* | 11 | 5% | -3
SMILES | Marburg entry inh | Shiga toxin inh | LASV entry inh | CHX counter
CC(C)CO/N=C1/C[C@@H](O)[C@@H](O)[C@@H]2[C@@H]3C(=O)N(c4cccc(Oc5ccccc5)c4)C(=O)[C@H]3CC[C@@H]12 | -1%[14.2 µM] | nt | nt | nt
COc1cccc(O)c1CN1CCC(C(=O)Nc2ccc(Oc3cccnc3)cc2)CC1 | 11µM* | -15 | -26% | -5
CCN(CC(=O)Nc1c(C(=O)OC)[nH]c2ccccc12)c1ccc2c(c1)OCO2 | 6.5µM* | 8 | -9% | 4
O=c1cc(-c2ccccc2)[nH]n1-c1nc2ccccc2s1 | ? | 22 | 9% | 13
Cc1cc(C)n(-c2ccc(C(=O)Nc3nnc(C)s3)cc2)n1 | -11% | -2 | 2% | 6
CCOc1ccc2nc(NC(=O)CSc3nc(SC)ns3)sc2c1 | -8% | 70* | -10% | 55*
C=CCn1c(SCC(=O)Nc2cccc(OC)c2)nnc1-c1cccnc1 | nt | -48 | nt | 19*
Cc1nnc(NC(=O)CSc2ccccn2)s1 | ? | 21 | -3% | 1
Cc1ccc(C(=O)Nc2sc(C)c(-c3ccccc3)c2C(N)=O)cc1[N+](=O)[O-] | ? | 127* | ? | 62*
COc1cccc([C@H]2/C(=C(\O)c3ccc(OC)c(OC)c3)C(=O)C(=O)N2c2cc(C)on2)c1 | -12%[46.1 µM] | nt | nt | nt
COc1ccc(/C=C/C(=O)c2ccc(OC)cc2OC)cc1 | nt | 48* | nt | 37*
COC(=O)Nc1ccc(S(=O)(=O)N2CCCC(C(=O)N3CC(C)OC(C)C3)C2)cc1 (stereo unspecified) | nt | 9 | nt | -2
COc1ccc2c(c1)O[C@@H](c1ccc3c(c1)OCO3)[C@H](OC(=O)NCCOc1ccccc1)C2=O | 45%[14.2 µM] | nt | nt | nt
O=c1c2nc(Br)n([C@@H]3O[C@@H]4CO[P@@](O)(=S)O[C@H]4[C@H]3O)c2nc2[nH]c(-c3ccccc3)cn12 | nt | -10 | nt | 2
Cc1cccc(-n2ncc3c(N4CCC5(CC4)OCCO5)ncnc32)c1 | nt | 49 | nt | 13*
Cc1cc(C(=O)COC(=O)c2n[nH]c3ccccc23)c(C)n1CC1CCCO1 (stereo unspecified) | 7.1µM* | 44 | ? | 38*
O=c1[nH]c2ccccc2nc1/C=C(\O)C(F)F | ? | 31 | 21% | 6
CCN1CCc2c(sc(NC(=O)c3ccc(S(=O)(=O)N4CC(C)OC(C)C4)cc3)c2C(N)=O)C1 (stereo unspecified) | nt | -11 | nt | 1
Cc1[nH]n2c(=O)cc(C(C)(C)C)nc2c1-c1ccccc1 | ? | -14 | 10µM* | 1
NCCNC(=O)c1c(NC(=O)c2ccccc2)sc2c1CCCC2 | ? | 46 | -2%[46.1 µM] | 24*
c1ccc(-c2nccnc2-c2ccccc2)cc1 | 9%[46.1 µM] | 2 | 10% | 13
COC(=O)c1cc(S(=O)(=O)NC2CCCCC2)cn1C | nt | -5 | nt | -2
COc1ccc(OCCOC(=O)c2cccs2)cc1 | -19% | 77* | 17% | 33*
O=C(NCc1c(-n2cccc2)sc2c1CCCC2)Nc1cccc(C(F)(F)F)c1 | 19%[46.1 µM] | nt | 23%[46.1 µM] | nt
Cc1ccccc1OCCn1c(S(=O)(=O)O)nc2c(N)ncnc21 | -1% | -12 | ? | -4
SMILES | Marburg entry inh | Shiga toxin inh | LASV entry inh | CHX counter
COc1cc2nc(Nc3ccc(C)c(Cl)c3)nc(N)c2cc1OC | ? | 20 | ? | 11
N#Cc1cc2c(nc1SCC(=O)N1CCOCC1)CCCCC2 | -29% | 101* | ? | 42*
O=C1c2ccccc2C(Nc2ccc3c(c2)OCCO3)N1c1ccc(Cl)cn1 (stereo unspecified) | nt | 44 | nt | 9.9*
Clc1cccc(Nc2nc(-c3ccncc3)nc3ccccc23)c1 | ? | 44 | ? | 5
Cc1[nH]n(-c2ccccc2)c(=O)c1C(=O)c1cccc(F)c1 | 10µM* | 24 | ? | 14
CCc1cc(=O)n2[nH]c(-c3ccccc3)c(-c3ccccc3)c2n1 | ? | -3 | ? | 2
O=C(O)/C=C/c1cc(F)c(S(=O)(=O)N2CCN(S(=O)(=O)c3ccc4c(c3)OCCO4)CC2)cc1F | nt | -5 | nt | -3
O=S(CC1CC1(Cl)Cl)CC1CC1(Cl)Cl (stereo unspecified) | 16% | -7 | 7% | 4
CCN(CC)S(=O)(=O)c1ccc(N2CCCC2)c(NC(=O)CN2C(=O)NC3(CCCC3)C2=O)c1 | ? | nt | 6% | nt
